# KCNQ2 inh – KCNQ2 (rat) channel inhibition | O88943 | CHO-K1 KCNQ2, FluxOR thallium flux, 20 min; stronger effect = lower value | B-score at 10 µM | 1.1% of 310,000 active;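 active means fluorescence ratio B-score at most minus 3 library SDs, with starting brightness B-score within 2 library SDs, cut at about -5.5 in these data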
# KCNQ2 pot – KCNQ2 (rat) channel potentiation; B-score at 10 µM; O88943; CHO-K1 KCNQ2, FluxOR thallium flux fluorescence; stronger effect = higher value; 0.54% of 310,000 active;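 active means fluorescence ratio B-score at least 3 SD of library B-scores, with initial fluorescence B-score within 3 of them, cut at about 5.3 in these data; same plate scores as AID 2156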;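 further: B-score of peak minus minimum over baseline fluorescence ratio after K+ and Tl+ stimulus; positive B-score means potentiation of KCNQ2 with more thallium influx and brighter signal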
# Kir21 confirm – confirmation of mouse Kir2.1 potassium channel inhibitors | shares compounds with KCNQ2 pot | Kir2.1-expressing cells, FluxOR thallium flux fluorescence; stronger effect = lower value | Tl flux remaining, % of negative control (stronger effect = lower value), % at 10 µM | 41% of 2,300 active;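 active means Primary-screen hit whose thallium flux fell at least 3 control SD below untreated wells in both duplicates, with normal baseline fluorescence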;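 further: 0% = blank wells without stimulus and 100% = stimulated no-compound controls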
# HEK293 ctr – counter-screen for Kir2.1 inhibitors: effect in parental HEK293 cells | FluxOR signal as % of negative control (100 = no effect), % at 10 µM | shares compounds with KCNQ2 pot | FluxOR thallium flux fluorescence; 0% = unstimulated blank wells | 19% of 2,300 active;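 active means dye signal at least 3 control SD above or below untreated wells in both duplicates, raw fluorescence within 3, either direction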;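 further: percent is based on the flux ratio of peak minus minimum fluorescence over baseline F0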
# CHO-K1 Tl ctr – parental CHO-K1 activity in KCNQ2 potentiator counter-screen. shares compounds with KCNQ2 pot. parental CHO-K1 cells, FluxOR thallium flux fluorescence; zero = vehicle mean+3SD, 100% = vehicle-minus-blank window. activity increase over 3SD of controls, % at 10 µM. 43% of 1,200 active. AID 2282;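 active means signal rise of at least 3 SD above the untreated control mean, in both duplicate wells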;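 further: counter screen of KCNQ2 potentiator hits so any rise reflects channel-independent effects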
# KCNQ1 pot spec – human KCNQ1 counter-target activity of KCNQ2 potentiators; 28% of 1,200 active; shares compounds with KCNQ2 pot; activation over 3SD threshold, % at 10 µM; CHO KCNQ1 stable, FluxOR thallium flux fluorescence; beyond 3SD, as % of vehicle-control signal; AID 2283;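 active means fluorescence ratio rise of at least 3 SD of vehicle wells above their mean, in both replicate wells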;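 further: 0% = vehicle mean plus 3 SD and 100% = vehicle minus unstimulated blank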
# KCNQ2 pot conf – rat KCNQ2 channel potentiator confirmation; shares compounds with KCNQ2 pot; CHO-KCNQ2 cells, FluxOR thallium flux fluorescence; 68% of 1,200 active; AID 2287; potentiation, less the hit threshold, % at 10 µM;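 active means fluorescence ratio rising 3 SD or more over the vehicle control mean in both replicates, plus primary screen hit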;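 further: peak minus minimum thallium fluorescence divided by baseline after K/Tl stimulus; 0% = vehicle mean plus 3 SD and 100% = vehicle minus unstimulated blank difference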
# Kir2-1 sel – selectivity of KCNQ2 potentiators: effect on mouse Kir2.1; HEK293 Kir2.1, FluxOR thallium flux fluorescence; shares compounds with KCNQ2 pot; activity over 3SD threshold, % at 10 µM; 2% of 1,200 active;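 active means fluorescence ratio rise of at least 3 SD above the vehicle-control mean, seen in both replicates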;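 further: 0% = vehicle mean plus 3 SD and 100% = vehicle minus no-stimulus blank window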
# KCNQ2 W236L MoA – KCNQ2 potentiators acting on retigabine-insensitive rat KCNQ2 W236L mutant | shares compounds with KCNQ2 pot | CHO KCNQ2-W236L, automated patch clamp current | current increase over 3SD of negative controls (%), stronger effect = higher value, % at 25 µM | 10% of 940 active;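 active means current increase at least 3 SD of the untreated controls above them in both duplicate recordings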
# Target sequence (O88943 whole entry W236L, looked up): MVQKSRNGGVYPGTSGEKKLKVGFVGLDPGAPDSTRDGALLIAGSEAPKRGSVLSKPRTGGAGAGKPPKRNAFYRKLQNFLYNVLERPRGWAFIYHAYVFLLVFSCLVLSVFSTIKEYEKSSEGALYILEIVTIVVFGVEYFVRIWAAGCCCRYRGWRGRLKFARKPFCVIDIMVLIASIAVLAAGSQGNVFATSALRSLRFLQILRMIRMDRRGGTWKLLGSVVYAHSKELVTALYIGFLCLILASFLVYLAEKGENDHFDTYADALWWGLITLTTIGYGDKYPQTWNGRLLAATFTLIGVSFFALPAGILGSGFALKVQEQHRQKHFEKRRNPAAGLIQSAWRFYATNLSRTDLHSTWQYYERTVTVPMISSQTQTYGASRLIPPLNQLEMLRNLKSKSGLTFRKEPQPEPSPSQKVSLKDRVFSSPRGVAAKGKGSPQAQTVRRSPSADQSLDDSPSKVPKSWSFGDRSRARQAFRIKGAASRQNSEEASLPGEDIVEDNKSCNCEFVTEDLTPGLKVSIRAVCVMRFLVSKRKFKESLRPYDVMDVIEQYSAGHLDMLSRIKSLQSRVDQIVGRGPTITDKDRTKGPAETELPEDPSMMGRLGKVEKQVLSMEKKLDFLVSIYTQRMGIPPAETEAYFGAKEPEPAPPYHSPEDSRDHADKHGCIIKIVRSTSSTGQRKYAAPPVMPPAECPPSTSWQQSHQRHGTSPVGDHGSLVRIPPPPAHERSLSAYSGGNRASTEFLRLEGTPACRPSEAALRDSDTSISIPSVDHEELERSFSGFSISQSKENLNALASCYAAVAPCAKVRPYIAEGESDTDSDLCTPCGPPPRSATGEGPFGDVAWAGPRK
# Starred values were filed as active, the others as inactive; i = inactive; · = not tested or not shown. Sampled rows, rich in hits. Any-hit rate of the full collection: about 1.6%.
SMILES,KCNQ2 inh,KCNQ2 pot,Kir21 confirm,HEK293 ctr,others
O=C(CSc1nnnn1-c1ccccc1)NC1CCCc2ccccc21 (centres undefined),i,·,·,·,
Cc1cc(C)cc(NC(=O)Nc2ccc3c(c2)N(C)C(=O)CS3)c1,i,1.4,·,·,
COc1ccc(NC(=O)CC(C)NCCCN2CCCC2=O)cc1 (centres undefined),i,0.93,·,·,
CC(C)NCC(O)COc1cccc2ccccc12 (centres undefined),i,·,·,·,
CCOC(=O)C1(Cc2ccccc2C(F)(F)F)CCN(C2CCN(C(C)=O)CC2)CC1,i,1.2,·,·,
O=C(c1ccc(NS(=O)(=O)/C=C/c2ccccc2)cc1)N1CCCCC1,i,·,·,·,
CCOC(=O)C1=NN(C(=O)c2ccccc2)C(O)(c2ccc(C)cc2)C1 (centres undefined),i,3.8,·,·,
CC1=NN(C(=O)c2csc(C)c2)C(O)(C(F)(F)F)C1 (centres undefined),i,2.9,·,·,
O=C(NCc1cccc(Cl)c1)c1ccc(CS(=O)Cc2ccc(Cl)cc2)o1 (centres undefined),i,·,·,·,
Cc1ccc(NC2(c3nnnn3-c3c(C)cccc3C)CCCCC2)cc1,i,·,·,·,
N=c1n(Cc2ccccc2)c2ccccc2n1CC(O)COc1ccccc1 (centres undefined),i,·,38%*,i,
COc1ccc(CNC2CCSc3ccccc32)cc1OC (centres undefined),i,2,·,·,
Oc1c(CN2CCOCC2)cc(COCc2ccccc2)c2cccnc12,i,11*,i,i,CHO-K1 Tl ctr=-18;KCNQ1 pot spec=-25;KCNQ2 pot conf=26*;Kir2-1 sel=-41;KCNQ2 W236L MoA=i
OCc1ccc(O)c2ncccc12,i,·,·,·,
CC(Sc1ccc(Cl)cc1)C(=O)NCc1ccc2c(c1)OCO2 (centres undefined),i,7.7*,i,i,CHO-K1 Tl ctr=81*;KCNQ1 pot spec=14*;KCNQ2 pot conf=3.7*;Kir2-1 sel=-64;KCNQ2 W236L MoA=i
Cc1ccccc1OCC(=O)Nc1ccccc1N1CCOCC1,-6.5*,-6.5,50%*,i,
CN1C(N)=NC(=O)/C1=C\c1ccc(Br)cc1,i,·,·,·,
Nc1cccc(P(=O)(c2ccccc2)c2ccccc2)c1,i,·,·,·,
Cc1cc(C)c2c(NC(=O)CCl)nn(C)c2n1,i,0.1,·,·,
CCN(Cc1ccc(C#CCCO)cc1)CC1CCCN(CCc2cccc(F)c2)C1 (centres undefined),i,·,53%*,i,
CCC(NC(=O)NC1CCCCC1)c1ccccc1 (centres undefined),i,19*,i,i,CHO-K1 Tl ctr=-18;KCNQ1 pot spec=-13;KCNQ2 pot conf=70*;Kir2-1 sel=-35;KCNQ2 W236L MoA=i
Cc1nc(Cl)c(C#N)cc1-c1ccccc1,i,1.4,·,·,
CCOC(=O)c1cnc2c(OC)cccc2c1Oc1ccccc1,i,·,48%*,i,
CSc1nc(O)c(N=Nc2ccc(F)cc2F)c(=O)[nH]1,i,0.04,·,·,
c1ccc(-c2csc3ncnc(N4CCc5ccccc5C4)c23)cc1,i,·,i,i,
SMILES,KCNQ2 inh,KCNQ2 pot,Kir21 confirm,HEK293 ctr,others
Cc1nnsc1-c1nnc(SCC(=O)c2ccccc2)n1C1CC1,i,1,·,·,
O=C1NC2=C(C(=O)CCC2)C(c2ccc(OC(F)F)cc2)N1 (centres undefined),i,0.95,·,·,
CCOc1ccccc1NC(=O)NC1(C(=O)N2CCN3CCCC3C2)CCCCC1 (centres undefined),i,21*,i,i,CHO-K1 Tl ctr=-20;KCNQ1 pot spec=-13;KCNQ2 pot conf=-22;Kir2-1 sel=-39
O/N=C/c1ccc(OCc2ccccc2)c(Br)c1,i,·,·,·,
Cc1ccc(N(C(=O)Nc2ccccc2)C2=NCCC2)cc1,i,·,·,·,
CC(Oc1ccc(Br)cc1)C(=O)Nn1c(=S)[nH]c2ncccc2c1=O (centres undefined),i,1.8,·,·,
CCOCCCNc1ncnc2c1[nH]c1ccccc12,i,1.5,·,·,
COc1ccc(NC(=O)NC2CCCc3ccccc32)cc1 (centres undefined),i,·,·,·,
CCCC1(C)NC(=O)c2ccccc2O1 (centres undefined),i,0.24,·,·,
COc1ccccc1-c1ccc(/C=C2\C=CC(=O)O2)o1,i,·,·,·,
CC(NC(=O)CC1CCCCC1)c1ccccc1 (centres undefined),i,5.3*,i,i,CHO-K1 Tl ctr=-1;KCNQ1 pot spec=-18;KCNQ2 pot conf=7.1*;Kir2-1 sel=-40;KCNQ2 W236L MoA=i
Cc1cccn2c(=O)c3cc(C(=O)NCCN4CCOCC4)c(=N)n(Cc4ccc(F)cc4)c3nc12,i,·,·,·,
CN(Cc1ccccc1)S(=O)(=O)c1csc(C(N)=O)c1,i,·,·,·,
COC(=O)c1ccc(C(=O)NC(=S)Nc2nc3c(s2)CCCC3)cc1,i,7.3*,i,i,CHO-K1 Tl ctr=83*;KCNQ1 pot spec=-7;KCNQ2 pot conf=-8;Kir2-1 sel=-42;KCNQ2 W236L MoA=i
CCc1ccccc1NC(=O)CCc1c(C)nc(SC)nc1C,i,0.59,·,·,
COCCNC(=O)C1CCCN(S(=O)(=O)c2cccc3nsnc23)C1 (centres undefined),i,0.01,·,·,
O=C(C1=C(Nc2ccccc2)c2ccccc2S(=O)(=O)N1)c1ccccc1,i,0.03,·,·,
CN1CCN(CC(O)(c2ccc(Cl)cc2)c2ccc(Cl)cc2)CC1,i,·,50%*,i,
O=C(Nc1nnc(CCc2ccccc2)s1)c1ccccc1F,i,·,·,·,
O=C(CN1CCCc2ccccc21)NCCc1ccc(F)cc1,i,·,46%*,i,
O=C(OCc1ccc(Cl)c(Cl)c1)c1ccc[nH]1,i,·,·,·,
Cc1cc(C)c(NC(=O)C2C3/C=C\CCCCC32)c(C)c1 (centres undefined),i,12*,i,i,CHO-K1 Tl ctr=-15;KCNQ1 pot spec=-20;KCNQ2 pot conf=56*;Kir2-1 sel=-28;KCNQ2 W236L MoA=i
CCOC(=O)C1=C(C)NC(C)=C(C(=O)OCC)C1c1cn(-c2ccccc2)nc1-c1ccco1,i,11*,i,i,CHO-K1 Tl ctr=17*;KCNQ1 pot spec=86*;KCNQ2 pot conf=-12;Kir2-1 sel=-17
Fc1cccc2sc(Nc3nnc(-c4ccccc4)o3)nc12,i,26*,i,449%*,CHO-K1 Tl ctr=1.3*;KCNQ1 pot spec=-21;KCNQ2 pot conf=62*;Kir2-1 sel=1.1*;KCNQ2 W236L MoA=i
Cc1cc(NC(=O)CSc2ncccc2C(=O)O)no1,i,·,·,·,
CC(OC(=O)c1ccccc1CCc1ccccc1)C(N)=O (centres undefined),i,0.14,·,·,
CCOc1ccc(N(C(=O)c2ccc3c(c2)OCO3)C2C=CS(=O)(=O)C2)cc1 (centres undefined),i,·,·,·,

# From PubChem
